Measured values: PubChem BioAssay AID1159580 (chemical genetic matrix, 2015)
The whole screen tested about 5,500 compounds, of which about 2,000 (36%) were called active. Another 18% or so got no clear call; they are omitted. No stated cut-off is given here; in the data, active means normalized growth mostly below about 0.91 (no sharp cut-off); inconclusive means no clear call, values can overlap the other calls; inactive means mostly above about 0.92. The list shows a part of the results.

Test: chemical genetic growth profiling, strain panel (AID 1159580);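 further: tested at 20 µM; growth read once vehicle control cultures reached saturation at 30 °C; 1 = growth at the plate median or of vehicle wells; lower values mean less growth of the strain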
Conditions: growth OD

Measured: normalized growth

CC1(C)C(=O)[C@@H]2O[C@@H]2[C@@]2(C)C1C[C@@H](O)[C@]1(C)C2CC[C@@]2(C)[C@H](c3ccoc3)OC(=O)C3OC321 (some centres not stated)
inactive: S. cerevisiae deletion strains, locus YJL187C, strain SWE1, active compounds read low 0.994 | S. cerevisiae deletion strains, locus YJR043C, strain POL32, active compounds read low 0.998 | S. cerevisiae deletion strains, locus YJR066W, strain TOR1, active compounds read low 0.926 | S. cerevisiae deletion strains, locus YKL009W, strain mrt4, active compounds read low 1.02 | S. cerevisiae deletion strains, locus YKL068W, active compounds read low 0.993 | S. cerevisiae deletion strains, locus YKL085W, strain MDH1 (second series), active compounds read low 0.997 | S. cerevisiae deletion strains, locus YKL085W, strain MDH1, active compounds read low 0.997 | S. cerevisiae deletion strains, locus YKL160W, strain elf1, active compounds read low 0.998 | S. cerevisiae deletion strains, locus YKR001C, strain vps1, active compounds read low 0.979 | S. cerevisiae deletion strains, locus YKR026C, strain gcn3, active compounds read low 0.995 | S. cerevisiae deletion strains, locus YKR091W, strain srl3, active compounds read low 0.992 | S. cerevisiae deletion strains, locus YLL001W, strain dnm1, active compounds read low 0.99 | S. cerevisiae deletion strains, locus YLL026W, active compounds read low 0.99 | S. cerevisiae deletion strains, locus YLL041C, strain sdh2, active compounds read low 0.999 | S. cerevisiae deletion strains, locus YLR027C, strain aat2, active compounds read low 0.984 | S. cerevisiae deletion strains, locus YLR039C, strain RIC1, active compounds read low 1.11 | S. cerevisiae deletion strains, locus YLR058C, strain SHM2, active compounds read low 0.997 | S. cerevisiae deletion strains, locus YLR102C, strain apc9, active compounds read low 0.987 | S. cerevisiae deletion strains, locus YLR113W, strain HOG1, active compounds read low 1.01 | S. cerevisiae deletion strains, locus YLR221C, strain rsa3, active compounds read low 0.999 | S. cerevisiae deletion strains, locus YLR258W, strain gsy2, active compounds read low 1.02 | S. cerevisiae deletion strains, locus YLR262C, strain YPT6 (second series), active compounds read low 0.973 | S. cerevisiae deletion strains, locus YLR268W, strain sec22, active compounds read low 0.987 | S. cerevisiae deletion strains, locus YLR320W, strain mms22, active compounds read low 0.998 | S. cerevisiae deletion strains, locus YLR330W, strain CHS5, active compounds read low 1 | S. cerevisiae deletion strains, locus YLR342W, strain FKS1 (second series), active compounds read low 0.992 | S. cerevisiae deletion strains, locus YLR342W, strain FKS1, active compounds read low 0.999 | S. cerevisiae deletion strains, locus YLR357W, strain rsc2, active compounds read low 0.968 | S. cerevisiae deletion strains, locus YLR370C, strain arc18, active compounds read low 0.995 | S. cerevisiae deletion strains, locus YLR371W, strain rom2, active compounds read low 0.982 | S. cerevisiae deletion strains, locus YLR384C, strain iki3, active compounds read low 1.02 | S. cerevisiae deletion strains, locus YLR418C, strain cdc73, active compounds read low 0.919 | S. cerevisiae deletion strains, locus YML016C, strain PPZ1, active compounds read low 1.01 | S. cerevisiae deletion strains, locus YML032C, strain rad52, active compounds read low 0.994 | S. cerevisiae deletion strains, locus YML120C, strain ndi1, active compounds read low 1 | S. cerevisiae deletion strains, locus YML124C, strain tub3, active compounds read low 0.996 | S. cerevisiae deletion strains, locus YMR058W, strain fet3, active compounds read low 1 | S. cerevisiae deletion strains, locus YMR078C, strain ctf18, active compounds read low 0.994 | S. cerevisiae deletion strains, locus YMR125W, strain sto1, active compounds read low 1 | S. cerevisiae deletion strains, locus YMR129W, active compounds read low 1 | S. cerevisiae deletion strains, locus YMR205C, strain PFK2, active compounds read low 0.999 | S. cerevisiae deletion strains, locus YMR223W, strain ubp8, active compounds read low 0.979 | S. cerevisiae deletion strains, locus YMR231W, strain pep5, active compounds read low 0.98 | S. cerevisiae deletion strains, locus YMR263W, strain SAP30, active compounds read low 0.974 | S. cerevisiae deletion strains, locus YMR307W, strain GAS1, active compounds read low 0.938 | S. cerevisiae deletion strains, locus YNL067W, strain RPL9B, active compounds read low 0.982 | S. cerevisiae deletion strains, locus YNL071W, strain lat1, active compounds read low 0.998 | S. cerevisiae deletion strains, locus YNL183C, strain NPR1, active compounds read low 0.951 | S. cerevisiae deletion strains, locus YNL209W, strain ssb2, active compounds read low 1.01 | S. cerevisiae deletion strains, locus YNL233W, strain BNI4, active compounds read low 0.99 | S. cerevisiae deletion strains, locus YNL248C, strain rpa49, active compounds read low 0.991 | S. cerevisiae deletion strains, locus YNL250W, strain rad50, active compounds read low 0.982 | S. cerevisiae deletion strains, locus YNL271C, strain bni1, active compounds read low 0.989 | S. cerevisiae deletion strains, locus YNL298W, strain CLA4, active compounds read low 0.971 | S. cerevisiae deletion strains, locus YNL307C, strain MCK1, active compounds read low 0.967 | S. cerevisiae deletion strains, locus YNL322C, strain KRE1 (second series), active compounds read low 1 | S. cerevisiae deletion strains, locus YNR049C, strain mso1, active compounds read low 1.01 | S. cerevisiae deletion strains, locus YNR052C, strain pop2, active compounds read low 0.964 | S. cerevisiae deletion strains, locus YOL006C, strain TOP1, active compounds read low 0.992 | S. cerevisiae deletion strains, locus YOL012C, strain htz1 0.956 | S. cerevisiae deletion strains, locus YOL147C, strain pex11, active compounds read low 0.988 | S. cerevisiae deletion strains, locus YOR001W, strain rrp6, active compounds read low 1.02 | S. cerevisiae deletion strains, locus YOR061W, strain CKA2, active compounds read low 1.01 | S. cerevisiae deletion strains, locus YOR069W, strain VPS5, active compounds read low 1 | S. cerevisiae deletion strains, locus YOR070C, strain gyp1, active compounds read low 0.992 | S. cerevisiae deletion strains, locus YOR080W, strain dia2, active compounds read low 0.988 | S. cerevisiae deletion strains, locus YOR083W, strain WHI5, active compounds read low 0.992 | S. cerevisiae deletion strains, locus YOR106W, strain vam3, active compounds read low 0.995 | S. cerevisiae deletion strains, locus YOR136W, strain idh2, active compounds read low 0.975 | S. cerevisiae deletion strains, locus YOR144C, strain elg1, active compounds read low 0.985 | S. cerevisiae deletion strains, locus YOR184W, strain ser1, active compounds read low 0.978 | S. cerevisiae deletion strains, locus YOR231W, strain MKK1, active compounds read low 0.983 | S. cerevisiae deletion strains, locus YOR265W, strain rbl2, active compounds read low 0.983 | S. cerevisiae deletion strains, locus YOR270C, strain vph1, active compounds read low 0.946 | S. cerevisiae deletion strains, locus YOR290C, strain snf2, active compounds read low 0.968 | S. cerevisiae deletion strains, locus YOR316C, strain cot1, active compounds read low 0.992 | S. cerevisiae deletion strains, locus YPL051W, strain arl3, active compounds read low 0.986 | S. cerevisiae deletion strains, locus YPL078C, strain atp4, active compounds read low 1.01 | S. cerevisiae deletion strains, locus YPL106C, strain sse1, active compounds read low 1 | S. cerevisiae deletion strains, locus YPL240C, strain hsp82, active compounds read low 1.01 | S. cerevisiae deletion strains, locus YPL256C, strain CLN2, active compounds read low 0.952 | S. cerevisiae deletion strains, locus YPR119W, strain clb2, active compounds read low 0.982 | S. cerevisiae deletion strains, locus YPR141C, strain kar3, active compounds read low 0.992 | S. cerevisiae deletion strains, locus YPR163C, strain tif3, active compounds read low 0.979 | S. cerevisiae deletion strains, locus YPR167C, strain met16, active compounds read low 0.982 | S. cerevisiae deletion strains, strain wtn01, active compounds read low 0.999 | S. cerevisiae strains, strain wild type, active compounds read low 0.994
